# In PubChem BioAssay (NCI):
# “And” between values parts separate entries of the source, which are not always exact repeats. Equal values may be shown once. Compounds without any hit were thinned out: in the full panel of roughly 83,000, 20% have a hit.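 Treatment: one concentration, 48 hours, 96-well format. Scoring: percent growth, with anything below 10 considered active.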 The source made the active and inactive calls.
# Tested on: MDA-MB-468 breast
# Assay: NCI-60 one-dose screen, 48 h (100 = growth as untreated, 0 = no growth, -100 = all killed)
# Details: 10 µM unless noted
row,Compound,growth
1,C=CCn1c(SCC(=O)Nc2cccc(C(=O)/C=C/c3ccc(C)cc3)c2)nc2ccccc2c1=O,76.3% (inactive)
2,CN1CCN(C(=O)[C@@]2(C)CC[C@]3(C)CC[C@]4(C)C(=CC[C@@H]5[C@@]6(C)CCC(=O)NC(C)(C)[C@@H]6CC[C@]54C)[C@@H]3C2)CC1,13.5% (inactive)
3,c1ccc2c(c1)Oc1cccnc1-n1nccc1-2,94.7% (inactive)
4,Cc1ccccc1NC(=O)N/C(N)=N/c1nc2ccccc2s1,1.56% (active)
5,CCCCCn1sc(=O)n(Cc2ccc(CNC(=O)C(C)c3ccc(CC(C)C)cc3)cc2)c1=O (configuration not stated),106% (inactive) and -81% (active)
6,NC1=C(C/C(N)=N\O)C(c2ccccc2Cl)c2c(ccc3ccccc23)O1 (configuration not stated),61.6% (inactive)
7,COc1ccc(-n2c(=S)sc3c(Cl)nc(C)nc32)c(OC)c1,-19.6% (active)
8,CCOC(=O)C1=C(C)N=C2SC=C(c3ccccc3)N2[C@H]1c1cn[nH]c1-c1ccc(Cl)cc1,22.4% (inactive)
9,S=c1[nH]nc(CSc2ncnc3c2c(-c2ccccc2)cn3-c2ccc(Cl)cc2)o1,108% (inactive)
10,O=C(CN1CCOCC1)Nc1ccc(Cn2nnc3c2C(=O)c2nnn(Cc4ccc(NC(=O)CN5CCOCC5)cc4)c2C3=O)cc1,-61.7% (active)
11,CCOC(=O)C1CCN(c2ccc(N3C[C@@H](CNCc4ccc(C(=N)N)cc4)OC3=O)cc2)CC1,100% (inactive)
12,COc1ccc(NC(=O)Nc2ccc(-c3cccnc3)cc2N2CCC(CO)CC2)cc1,42.5% (inactive)
13,Cn1cc(C(=O)c2nc(-c3cn(C)c4ccc(F)cc34)no2)c2cc(F)ccc21,94.1% (inactive)
14,O=C(/C=C/c1ccccc1)c1ccc(-n2cc(CN3CCN(c4cc5c(cc4F)c(=O)c(C(=O)O)cn5C4CC4)CC3)nn2)cc1,66% (inactive)
15,CN(C)CCC=C1c2ccccc2C(C)(C)c2ccccc21,56.6% (inactive)
16,O=C(CCCSc1nc(-c2ccc(Cl)cc2)cc(-c2ccc(Cl)cc2)n1)NO,-49.5% (active)
17,CCOC(=O)c1cc(C#N)n2ncc3ccccc3c12,87.9% (inactive)
18,CC(C)(C)n1cc(-c2ccnc(NCCNS(=O)(=O)c3cccc4ccccc34)c2)c(-c2cccc(O)c2)n1,46.2% (inactive)
19,CC(=O)[C@@H]1CC[C@]2(C(N)=O)CC[C@]3(C)[C@H](CC[C@@H]4[C@@]5(C)CCCNC(C)(C)[C@@H]5CC[C@]43C)[C@@H]12,82.2% (inactive)
20,Oc1ccc(CSc2nnc(-c3ccc(Cl)cc3)o2)c2cccnc12,26.3% (inactive)
21,COc1ccc(-c2[nH]c3ccccc3c2C=C(C#N)C#N)cc1,-19.8% (active)
22,CN(C)CCCOc1ccc2c(c1)CN(C(=O)c1cc(C(=O)N3Cc4cccc(F)c4C3)ccc1O)C2,106% (inactive)
23,O=C1/C(=C/c2ccccn2)CCc2ccccc21,98.4% (inactive)
24,O=S(=O)(Nc1ncccn1)c1ccc(NC2Nc3nc4ccccc4nc3S2)cc1 (configuration not stated),95.5% (inactive)
25,CC(=O)C1N=NCC1c1ccccc1 (configuration not stated),102% (inactive)
26,Cn1cc(-c2csc(-c3cn(C)c4ncccc34)n2)c2cccnc21,-10.8% (active)
27,COc1ccc(S(=O)(=O)N2CCCCC2)cc1NC(=O)c1[nH]c(C)c2c1CCCCC2=O,-2.19% (active)
